In the first assay the target is METRNL. Kind of assay: pooled miR-30 sensor sort-seq; sequence = guide strand. Conditions: shRNA.
As for TTAACGATGAGAGCACCTGTTG, the sensor-assay potency score (higher = more potent) is -1.05.

TAGAGTCTGCTCACGCGCAGGT came in with a sensor-assay potency score (higher = more potent) of 0.197.

Take TCGAACGGCGAAGTCGCTGGTG: the sensor-assay potency score (higher = more potent) was -0.372.

Turning to ATAGAGTCTGCTCACGCGCAGG, the sensor-assay potency score (higher = more potent) is -1.52.

The sequence TACATCCTCTGGAAGTCCTTGA returned a sensor-assay potency score (higher = more potent) of 0.329.

In turn, TGGAAGTCCTTGAAGCGTGGGG displayed a sensor-assay potency score (higher = more potent) of -0.538.

Consider TTTTACAGCATTTCCAATCGGC, for which the sensor-assay potency score (higher = more potent) was 0.396.

The sequence TAACGATGAGAGCACCTGTTGG showed a sensor-assay potency score (higher = more potent) of -0.773.

Regarding TGAAGGACCTGATGCACACGGT, the sensor-assay potency score (higher = more potent) was -0.842.

In the case of TTAGTTTGCATTTTACAGCATT, the sensor-assay potency score (higher = more potent) was -0.859.

TACTGGAAGCCTGTGGTCCTCC displayed a sensor-assay potency score (higher = more potent) of -0.709.

With TGAAGCGTGGGGCACAGCCGAG, the sensor-assay potency score (higher = more potent) was -1.51.

The target in a further assay is METTL16. The description is as above. The note with it: shRNA.
In turn, TTTGCTTACCTAATTCTGCTTC gave a sensor-assay potency score (higher = more potent) of 0.554.

As to TTTCTCTAATTTTCTTCGCTTA, the sensor-assay potency score (higher = more potent) is -0.889.

Sequence TTGTCCTTGTATCTATTTCTTG registered a sensor-assay potency score (higher = more potent) of -1.01.

For the sequence TGTATTAACAGAACTAGGCGGA, the sensor-assay potency score (higher = more potent) turned out to be 0.503.

With TAACAAACTCTAATTCACCTCC, the sensor-assay potency score (higher = more potent) was 0.296.

TTCTTCTTTAAGAGCATCCATC returned a sensor-assay potency score (higher = more potent) of -1.07.

Regarding TTATCAAACACTTAAACAGGTA, the sensor-assay potency score (higher = more potent) is -0.44.

On to TTAACGTTTATCAAACACTTAA, for which the sensor-assay potency score (higher = more potent) was -1.21.

Regarding TTCTTTAAGAGCATCCATCAGG, the sensor-assay potency score (higher = more potent) is -0.744.

In turn, TTCTTCGCTTACTTGGTGGTGA returned a sensor-assay potency score (higher = more potent) of 0.819.

With TTTAAGAGCATCCATCAGGAGT, the sensor-assay potency score (higher = more potent) is -1.04.

For the sequence TAAGGCATCGTCCACCTCCTTC, the sensor-assay potency score (higher = more potent) was -0.93.

Another assay has as its target METTL21C. Described as above. Conditions: shRNA.
On to TTAGATATTTAGATTAACCAGA, for which the sensor-assay potency score (higher = more potent) was -0.625.

Consider TGTAGGAACAAATTTCTGGAGG, for which the sensor-assay potency score (higher = more potent) was -0.694.

TTCCTGGATGACAATCTCCTTT registered a sensor-assay potency score (higher = more potent) of -0.999.

TGTTGTGTCAAAAACTTGCTTG had a sensor-assay potency score (higher = more potent) of 0.0873.

The sequence TAAAAGATTGTATTGAAGGTTT gave a sensor-assay potency score (higher = more potent) of -0.706.

Turning to TCATAGTCGGTGCTGAACCTGA, the sensor-assay potency score (higher = more potent) was -0.238.

TTCTTCTCAGCCTCTAACCAGC had a sensor-assay potency score (higher = more potent) of -1.05.

Take ATCTGTAGGAACAAATTTCTGG: the sensor-assay potency score (higher = more potent) is -0.452.

TATCTTGTTGGATTCTTCTAGG gave a sensor-assay potency score (higher = more potent) of -0.565.

Sequence TAACTCTCTATGGATTCCTGGA showed a sensor-assay potency score (higher = more potent) of -0.728.

TTAGAAATTAGAAAGTTTCTGC: the sensor-assay potency score (higher = more potent) stood at 0.573.

Consider TAGATTAACCAGATAATCTTAA, for which the sensor-assay potency score (higher = more potent) was -0.406.

The next assay addresses METTL21D. Described as above. The note with it: shRNA.
As for TTGTAGTTATTCAAAAACCTTT, the sensor-assay potency score (higher = more potent) was -1.15.

Turning to TAGCACTGTACCATCCCGCTTC, the sensor-assay potency score (higher = more potent) was 0.175.

Regarding TGAACTAAGTAACCTAAGCTGG, the sensor-assay potency score (higher = more potent) is -0.584.

For the origin of these results see the OligoGym collection.
Further: reference of the scale not given here.
